The values below come from PubChem BioAssay (EPA / NIEHS).

The structures appear in SMILES notation. Active and inactive are the calls of the source. How the source made its calls: active means hit-call score of the fitted dose curve at least 0.9, where 1 is the maximum; inactive means score below 0.9.

Sequence of Retinoic acid receptor alpha (Homo sapiens) (P10276 whole entry, looked up): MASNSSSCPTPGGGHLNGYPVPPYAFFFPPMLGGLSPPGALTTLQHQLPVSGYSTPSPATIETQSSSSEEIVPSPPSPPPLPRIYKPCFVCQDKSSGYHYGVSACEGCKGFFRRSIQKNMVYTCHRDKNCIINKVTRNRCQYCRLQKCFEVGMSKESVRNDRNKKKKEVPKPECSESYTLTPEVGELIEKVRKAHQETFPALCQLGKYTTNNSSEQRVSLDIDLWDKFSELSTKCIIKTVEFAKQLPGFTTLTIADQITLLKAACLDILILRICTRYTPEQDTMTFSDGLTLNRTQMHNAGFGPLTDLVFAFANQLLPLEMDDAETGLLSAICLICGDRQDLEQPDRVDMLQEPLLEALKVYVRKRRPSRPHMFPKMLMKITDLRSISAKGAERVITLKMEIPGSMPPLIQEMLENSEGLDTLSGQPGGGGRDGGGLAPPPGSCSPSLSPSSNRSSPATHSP

The target in this experiment is Retinoic acid receptor alpha (Homo sapiens) (UniProt P10276). Description: ATG_DR5_RAR_CIS: Attagene CIS-FACTORIAL HepG2 Assay for human Retinoic Acid Receptor Alpha (RARE), DR5 submotif (AID 2282934).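 On AC50: reporter responds to endogenous RAR alpha beta and gamma in HepG2 not RARA alone.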 The conditions noted are these: HepG2 Attagene cis-factorial RARE DR5 reporter, mRNA; actives raise or lower the signal. On the procedure:
ATG_CIS is a cell-based, multiplexed-readout assay that uses HepG2, a human liver cell line, with measurements taken at 24 hours after chemical dosing in a 24-well plate.ATG_DR5_RAR_CIS is one of 52 assay component(s) measured or calculated from the ATG_CIS assay. It is designed to make measurements of mRNA induction, a form of inducible reporter, as detected with fluorescence intensity signals by Reverse transcription polymerase chain reaction (RT-PCR) and Capillary electrophoresis technology.Data from the assay component ATG_DR5_RAR_CIS was analyzed into 1 assay endpoint. This assay endpoint, ATG_DR5_CIS, was analyzed with bidirectional fitting relative to DMSO as the negative control and baseline of activity. Using a type of inducible reporter, measures of mRNA for gain or loss-of-signal activity can be used to understand the reporter gene at the transcription factor-level as they relate to the gene RARA and RARB and RARG. Furthermore, this assay endpoint can be referred to as a primary readout, because this assay has produced multiple assay endpoints where this one serves a reporter gene function. To generalize the intended target to other relatable targets, this assay endpoint is annotated to the nuclear receptor intended target family, where the subfamily is non-steroidal.
Human liver HepG2 cells are transiently transfected with multiple reporter transcription units (MRTUs) in 6-well plates using FuGene 6 reagent (Roche; 3 ml FuGene/1 mg DNA). The MRTU constructs are regulated by a cis-regulating element (promoter). […] A major difference between the CIS and TRANS system is that in CIS activities of endogenous TFs are measured, whereas the TRANS assay evaluates changes in activities of exogenous, chimeric NR-Gal4 proteins. […] At the end of 24 hour incubation, total RNA was isolated using TriZol reagent (Invitrogen). The isolated RNA is then reverse-transcribed using oligo(dT) primer and Mo-MLV reverse transcriptase (Invitrogen) with DNAse I (Ambion) treatment for 30 min. The one-tenth of the produced cDNA was amplified by PCR using Taq DNA polymerase (Invitrogen) and two reporter sequence-specific primers. The PCR products were fluorescently labeled by primer extension with 6-arboxyfluorescein (6-FAM) 5'-labeled reporter sequence-specific primer (2 min at 95 C, 20 s at 68 C and 10 min at 72 C) and these products were digested with 5U of HpaI (New England Biolabs) for 2h at 37 C. The fragments were purified using Qiaquick PCR columns (Qiagen), analyzed on an ABI 3130xL genetic analyzer (Applied Biosystems) with peak positions identified by using a set of X-rhodamine (ROX)-labeled MapMarker1000 molecular weight standards (BioVentures). The raw capillary electrophoresis data was processed using Attagraph software (Attagene).
For `Nc1nc(=S)c2[nH]cnc2[nH]1`, the compound was called inactive.
Same read-out and setting: next, `NC1CCCCC1`: “inactive”.
As to `CCCCOC(=O)CCCCC(=O)OCCCC`, the compound was called inactive.
On to `NC=O`, for which the result was inactive.
As for `COC(=O)CCCC(=O)OC`, the call was inactive.
On the same count and under the same terms, the value for `CC(N)=O` was “inactive”; that for `CC(C)c1cccc(C(C)C)c1NC(=O)NS(=O)(=O)c1cc(C(C)(C)O)co1` was “inactive”; that for `Cn1cnc2c1c(=O)[nH]c(=O)n2C` was “inactive”.
`CCCCCCCCCCCCCCCCO`: the AC50 was 100 µM (active).
Consider `Oc1ccccc1O`, for which the compound was classed as inactive.
On the same count and under the same terms, the value for `O=C(Oc1ccccc1)c1cccc(C(=O)Oc2ccccc2)c1` was “inactive”; that for `O=[Si]=O` was “inactive”.
The same measure, in the same setting: next, `O=Cc1ccccc1C=O`: “inactive”; `CC(=O)[C@@]1(O)CC[C@H]2[C@@H]3CCC4=CC(=O)CC[C@]4(C)[C@H]3CC[C@@]21C`: “inactive”; `CC(C)(C)c1ccccc1`: “inactive”.
Still for that read-out and setting: the value for `CC(C)COC(=O)CCCCC(=O)OCC(C)C` was “inactive”.
For `O=C1OC(c2ccc(O)cc2)(c2ccc(O)cc2)c2ccccc21`, the AC50 is 4.2 µM (active).
`O=C(NS(=O)(=O)/C=C/c1cccs1)c1ccc(F)cc1Br`: the result was inactive.
Turning to `Oc1ccc(O)cc1`, the compound was called inactive.
Same read-out and setting: next, `CC(C)OC(=O)C(C)(C)Oc1ccc(C(=O)c2ccc(Cl)cc2)cc1`: “inactive”.
As to `S=c1[nH]c2ccccc2s1`, the call was inactive.
On the same count and under the same terms, next, `CCCC(=O)O`: “inactive”.
For `O=C(N[C@@H](c1ccccc1)[C@@H]1CCCCN1)c1cccc(C(F)(F)F)c1Cl`, the half-maximal activity concentration (AC50) is 20.9 µM (active).
For the compound `O=C(O)CN(CC(=O)O)CC(=O)O`, the compound was classed as inactive.
As for `CC(=O)OC1CC(C)OC(C)O1` (centres undefined), the compound was called inactive.
Take `CC(C)c1cccc(C(C)C)c1`: the result was inactive.
The same measure, in the same setting: the value for `O=NO` was “inactive”.
Same read-out and setting: the value for `Cc1ccc(-c2cc(C(F)(F)F)nn2-c2ccc(S(N)(=O)=O)cc2)cc1` was “inactive”; that for `CC(C)(O)c1ccc(CNC(=O)c2cccnc2Oc2ccc(F)cc2)cc1` was “inactive”.
On to `CC(COCC(C)OC(=O)c1ccccc1)OC(=O)c1ccccc1` (centres undefined), for which the result was inactive.
Still for that read-out and setting: next, `N[C@@H](Cc1c[nH]c2ccccc12)C(=O)O`: “inactive”.
For `CCCCCCC(C=O)=Cc1ccccc1`, the outcome was inactive.
With `CCN(CC)CCOc1ccc(C(=C(Cl)c2ccccc2)c2ccccc2)cc1`, the result was inactive.
As to `Cc1cc(Cc2ccc(N)c(C)c2)ccc1N`, the call was inactive.
